# Source: PubChem BioAssay (Tox21)
# Inconclusive results are not listed. A number with no mark means an inactive call. The source made the active and inactive calls. Calls come from the whole dose curve; as a rule, active = well fitted activation curve with a large enough effect in the repeat runs; inconclusive = weak or mixed curves; inactive = no such curve, though single readings can be large or run the other way.
# Biological target: Aryl hydrocarbon receptor (Homo sapiens) (UniProt P35869)
# Sequence (P35869 whole entry, looked up): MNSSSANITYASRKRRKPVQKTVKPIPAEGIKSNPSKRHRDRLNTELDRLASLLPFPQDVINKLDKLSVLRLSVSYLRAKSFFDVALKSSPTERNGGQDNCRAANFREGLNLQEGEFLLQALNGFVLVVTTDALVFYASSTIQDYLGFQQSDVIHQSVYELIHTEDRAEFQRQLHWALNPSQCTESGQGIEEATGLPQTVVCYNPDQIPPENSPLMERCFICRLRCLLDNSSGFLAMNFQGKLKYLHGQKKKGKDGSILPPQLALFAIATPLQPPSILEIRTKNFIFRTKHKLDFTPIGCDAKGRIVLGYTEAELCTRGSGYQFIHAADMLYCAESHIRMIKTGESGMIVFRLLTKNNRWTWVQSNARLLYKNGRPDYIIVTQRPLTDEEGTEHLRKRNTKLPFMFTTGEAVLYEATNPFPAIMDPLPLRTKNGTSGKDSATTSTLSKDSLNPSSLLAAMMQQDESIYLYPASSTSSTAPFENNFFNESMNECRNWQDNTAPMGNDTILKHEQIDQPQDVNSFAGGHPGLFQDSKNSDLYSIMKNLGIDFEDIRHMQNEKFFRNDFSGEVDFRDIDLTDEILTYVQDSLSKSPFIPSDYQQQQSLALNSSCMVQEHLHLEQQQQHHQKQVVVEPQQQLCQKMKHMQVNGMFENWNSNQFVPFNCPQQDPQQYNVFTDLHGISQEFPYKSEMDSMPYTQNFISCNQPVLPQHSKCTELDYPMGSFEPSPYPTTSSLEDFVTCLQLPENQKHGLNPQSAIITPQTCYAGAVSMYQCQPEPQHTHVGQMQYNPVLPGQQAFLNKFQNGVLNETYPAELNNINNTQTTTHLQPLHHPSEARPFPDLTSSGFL
# Experiment: qHTS assay to identify small molecule that activate the aryl hydrocarbon receptor (AhR) signaling pathway (AID 743085); note: nearly all actives have a fitted effect of over 15% in size;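 for activation: HG2L7.5c1 human HepG2 liver cells with stably integrated DRE-driven firefly reporter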
# Conditions: HepG2 AhR-luc (HG2L7.5c1), luciferase, 24 h; series mostly up to 70.3 µM; activation: at the top concentration
# Text: U.S. Tox21 Program National Center for Advancing Translational Sciences [NCATS] NIH Chemical Genomics Center [NCGC] U.S. Environmental Protection Agency [EPA] National Institutes of Environmental Health Sciences [NIEHS] National Toxicology Program [NTP] U.S. Food and Drug Administration [FDA] Tox21 Assay overview: The Aryl hydrocarbon Receptor (AhR), a member of the family of basic helix-loop-helix transcription factors, is crucial to adaptive responses to environmental changes. AhR mediates cellular responses to environmental pollutants such as aromatic hydrocarbons through induction of phase I and II enzymes but also interacts with other nuclear receptor signaling pathways. A cell based HepG2-AhR-luc assay (HG2L7.5c1 cell line, developed by Dr. Michael S. Denison, University of California at Davis, was used to assess the activation of AhR. HepG2 (human hepatocellular carcinoma) cells were stably transfected with an Ah receptor-responsive firefly luciferase reporter gene plasmid containing 20 dioxin responsive elements and luciferase reporter gene. Increased luciferase activity can be used to identify the compounds that induce AhR activation.
# Tox21 Assay Protocol Summary: 4000 cells in 5 uL/well were dispensed into white wall/solid bottom 1536-well plates using a Multidrop Combi (Thermo Fisher Scientific Inc., Waltham, MA) dispenser. After the assay plates were incubated at 37C for 5 h, 23 nL of compound or DMSO vehicle was transferred to the assay plates by a pintool station (Kalypsys, San Diego, CA). The plates were incubated at 37C for 24 hr. After 1 ul/well of CellTiter-Fluor reagent (Promega, Madison, WI) was added into the assay plates using a Flying Reagent Dispenser (FRD) (Aurora Discovery, CA), the assay plates were incubated at 37C for 30 min. The fluorescence intensity in the plates was measured using a ViewLux plate reader (PerkinElmer, Shelton, CT), followed by the addition of 4 uL of ONE-Glo Luciferase Assay reagent (Promega) using an FRD (Aurora Discovery). After the assay plates were incubated at room temperature for 30 min, luminescence intensity was measured using a ViewLux plate reader (Perkin Elmer).
# % is set by controls: 0 for no effect and ±100 for the full control effect; potency is the fitted concentration of half-maximal effect.
Compound,Potency,activation
CC1CC(O)CC(C)(C)C1 (stereo not given),inactive,–
Cc1nc2ccccn2c(=O)c1CCN1CCC(C(=O)c2ccc(F)cc2)CC1,–,-0.385%
CC(=O)Nc1ccccc1C,–,-0.0543% [at 95 µM]
OCCSc1ccccc1,–,2.79%
CCCCCCCCCCCC[N+](C)(C)CCCS(=O)(=O)[O-],–,-1.43% [at 95 µM]
O=C(O)c1cccnc1C(=O)O,–,-1.07%
CCNC(=O)N1CCN(CCCC(c2ccc(F)cc2)c2ccc(F)cc2)CC1,–,4.1%
CCOC(=O)/C=C/C(=O)O,–,-1.36%
CCOC(=O)[C@@H](C)Oc1ccc(Oc2nc3ccc(Cl)cc3o2)cc1,–,3.8%
COc1ccc(C(=O)c2cccc(O)c2)c(OC)c1,17.2 µM (active),–
CC1CC(=O)NN=C1c1ccc(NCC(C)(C)NCC(O)COc2cc(Cl)ccc2C#N)cc1 (stereo not given),6.68 µM (active),–
Fc1ccccc1[C@@H](F)COC1CCC(Nc2ncnc3[nH]ncc23)CC1 (stereo not given in full),–,0.284%
CC#N,–,-0.0573% [at 95 µM]
O=C(Nc1ccc([N+](=O)[O-])cc1)Nc1ccc([N+](=O)[O-])cc1,–,0.518%
Brc1cc(-c2ccc(Br)c(Br)c2Br)cc(Br)c1Br,8.5 µM (active),–
CCC(C(=O)OCCOCCN(CC)CC)c1ccccc1 (stereo not given),–,1.92%
CCCOc1ccc(S(=O)(=O)N2CCN(CC)CC2)cc1-c1nc2c(CC)n(Cc3ccccn3)nc2c(=O)[nH]1,–,-0.17%
CCC1(C)CC(=O)NC1=O (stereo not given),–,-0.0995%
CCC(Cc1ccccc1)(C(=O)c1ccc(N2CCOCC2)cc1)N(C)C (stereo not given),–,7.12%
COC(=O)CC(=O)C(C)(C)C,–,-0.101%

Compound,Potency,activation
OC(CCCN1CCCCC1)(c1ccccc1)c1ccccc1,–,2.62%
CC1(C)O[C@@H]2C[C@H]3[C@@H]4CCC5=CC(=O)C=C[C@]5(C)[C@H]4[C@@H](O)C[C@]3(C)[C@]2(C(=O)CO)O1,–,9.34%
CCCc1c(OCCCOc2ccc(OCC(=O)O)cc2)ccc(C(C)=O)c1O,–,-0.537%
CNC(=S)NC,–,1.18%
COc1cc2ncnc(Nc3ccc(F)c(Cl)c3)c2cc1OCCCN1CCOCC1,15 µM (active),–
O=C(NCCCN1CCOCC1)c1ccc(Cl)cc1,–,4.79%
Oc1ccc(Nc2ccccc2)cc1,–,2.72%
C=CC(=C)CCCC(C)(C)OC(C)=O,–,4.37%
CC(=O)Oc1ccc(C(=C2CCCCC2)c2ccc(OC(C)=O)cc2)cc1,–,-3.3%
CCC(=O)Oc1ccc(/C(CC)=C(\CC)c2ccc(OC(=O)CC)cc2)cc1,–,-0.553%
O=C(N[C@@H](c1ccccc1)[C@@H]1CCCCN1)c1cccc(C(F)(F)F)c1Cl,–,-8.87%
CC(C)CCCCCCOC(=O)CCCCC(=O)OCCCCCCC(C)C,–,-0.444%
CC(C)(CCl)c1ccccc1,–,-0.377%
CN(C)C(=O)Nc1ccc(Oc2ccc(Cl)cc2)cc1,–,3.72%
CC1=CC(=O)CC(C)(C)C1(O)/C=C/C(C)=C\C(=O)O (stereo not given),–,-0.493%
CC1=C(C=O)C(C)(C)CCC1,–,1.91%
Nc1ccc(S(=O)(=O)O)c(N)c1,–,-1.2%
C1COCO1,–,5.24%
O=C1NCCN1,–,-0.279%
CCCCC(=O)O[C@]1(C(=O)CO)CC[C@H]2[C@@H]3CCC4=CC(=O)CC[C@]4(C)[C@H]3[C@@H](O)C[C@@]21C,–,5.5%
